Experiment in all cases: NCI-60 one-dose screen, 48 h (100 = growth as untreated, 0 = no growth, -100 = all killed)
Settings in all cases: 10 µM unless noted

Assay [1] has as its system NCI-H23 lung.
For assay [2], the system named is NCI-H226 lung.
In assay [3] the test system is NCI-H322M lung.
In assay [4] the test system is HOP-62 NSCLC.
In assay [5] the test system is NCI-H460 lung.
The subject of assay [6] is HOP-92 NSCLC.
In assay [7] the test system is NCI-H522 lung.
Assay [8] deals with A549/ATCC NSCLC.
The test system of assay [9] is 786-0 renal.
Assay [10] deals with COLO 205 colon.

About 83,000 compounds went through this panel and 20% of them were active in at least one assay; those are over-represented in the sample as a whole.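 The test compound was applied at a single concentration to cells in 96-well plates for 48 hours, and percent growth was recorded.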 Values without a mark were called inactive. Calls of active or inactive are those of the source. Rule for the calls: active = growth percent below 10; inactive = the rest.

Regarding `CCCCCCCCCCCCCCCC(=O)OCC1OC(n2cnc3c(=S)nc(N)[nH]c32)C(OC(=O)CCCCCCCCCCCCCCC)C1OC(=O)CCCCCCCCCCCCCCC` (stereo not given), the growth in [1] was 66.2%; in [2] it was 76.7%; in assay [3] it was 72.2%; in [4], 47.8%; in assay [5] it was 63.4%; in assay [6], 56%. The growth was 66.1% in assay [7], 74.3% in assay [8], 61% in assay [9] and 90% in [10].
In the case of `CC(=O)OCC(=O)C1CCC=CC1OC(C)=O` (stereo not given), the growth is 97.7% in assay [1]; 92.6% in assay [2]; 88.8% in [3]; 86.3% in [4]; 108% in assay [5]; 98.9% in assay [6]. Further, the growth in assay [7] was 75.1%; in [8], 94.4%; in assay [9], 99.2%; in [10], 110%.
Turning to `CN(C)CCCC(=O)Nc1ccc(Cn2nnc3c2C(=O)c2nnn(Cc4ccc(NC(=O)CCCN(C)C)cc4)c2C3=O)cc1`, the growth in [1] was 2.08% (active); in [2] it was 102%; in assay [3] it was 38.5%; in [4], 83.2%; in [5], 31%; in assay [6], 116%. For the same compound, the growth is 71.8% in assay [7], 91.9% in [8], 96.9% in assay [9] and -9.75% (active) in assay [10].
On to `Cc1ccc(Nc2nc(N)nc(Nc3ccc4ccccc4c3)n2)cc1`, for which the growth in [1] is 69.2%; in [2], 89.8%; in assay [3] it was 52.4%; in assay [4] it was 47%; in assay [5], 14.6%; in [6] it was 21.1%. Besides, the growth in [7] is 6.88% (active); in [8], 30.9%; in assay [9], 46.6%; in [10], 18.7%.
Regarding `CC(C)(C)n1cc(-c2ccnc(NCCNS(=O)(=O)c3ccccc3)c2)c(-c2cccc(O)c2)n1`, the growth in assay [1] was 70.3%; in assay [2], 60.4%; in assay [3], 78.1%; in assay [4], 82.5%; in assay [5], 36.7%; in assay [6] it was 77.8%. Also, the growth in assay [7] is 57.7%; in assay [8] it was 47.1%; in [9] it was 18.5%; in [10] it was 6.61% (active).
As for `COc1cc2nc3cc([N+](=O)[O-])ccc3c(NCCCNCC(C)(C)O)c2cc1OC`, the growth was -47.4% (active) in assay [1]; -37.6% (active) in assay [2]; -24.8% (active) in assay [3]; -53.3% (active) in [4]; -48.5% (active) in assay [5]; -53.9% (active) in assay [6]. The growth in assay [7] was -56.7% (active); in [8], -30.9% (active); in [9], -61.6% (active); in [10] it was -81.2% (active).
As for `O=C(Nc1cccc2[nH]c(C(F)(F)F)nc12)c1ccc(Br)cc1F`, the growth in assay [1] is 1.94% (active); in assay [2], 36.4%; in assay [3], 57%; in assay [4], 45.3%; in assay [5] it was 15.1%; in [6], -14.9% (active). Besides, the growth in assay [7] was -7.83% (active); in [8] it was 16.7%; in assay [9] it was 35.8%; in assay [10], 26%.
Consider `COc1ccc(-c2cc(NC(=O)Nc3ccc(O)cc3)no2)cc1`, for which the growth in assay [1] was 89.5%; in [2], 84.2%; in assay [3], 66.8%; in assay [4], 88.5%; in [5] it was 86.2%; in [6], 94%. In addition, the growth in assay [7] was 44.8%; in assay [8] it was 67.6%; in assay [9], 77.3%; in assay [10], 105%.
Regarding `COc1cc(-c2c3c(nc4c2c(C)nn4-c2ccccc2)-c2ccccc2C(=O)C3=O)cc(OC)c1OC`, the growth in [1] was 76.6%; in [2] it was 99.7%; in assay [3], 104%; in assay [4], 107%; in assay [5], 77.4%; in assay [6], 83.7%. Moreover, the growth in [7] is 84.4%; in [8] it was 80.6%; in assay [9], 97.8%; in assay [10], 69.7%.
In the case of `C=C1CCC2C3(C)COC(C)(C)OC3CCC2(C)C1C/C=C1/C(=O)OCC1OC(C)=O` (stereo not given), the growth in assay [1] is 50.4%; in assay [2], 50.3%; in [3], 100%; in assay [4] it was 112%; in assay [5], 95.4%; in assay [6] it was 123%. Further, the growth in assay [7] is -88.7% (active); in assay [8] it was 61.7%; in assay [9] it was 48.5%; in assay [10], -0.595% (active).
As for `CCn1cc2c(cc1=O)-c1nc3ccccc3c3ccnc(c13)C2=O`, the growth in assay [1] was 27.6%; in assay [2] it was 63.1%; in assay [3], 76.3%; in [4], 11.9%; in assay [5], 2.86% (active); in assay [6], 56.6%. For the same compound, the growth in assay [7] is 39%; in [8] it was 29%; in assay [9], 69.1%; in assay [10] it was 60.8%.
Regarding `CSc1ccc(N=C=C(c2ccccc2)c2ccccc2)cc1`, the growth in [1] is 99%; in assay [2], 95.7%; in assay [3], 107%; in [4], 96.1%; in [5], 102%; in assay [6], 85.4%. Further, the growth in [7] is 71.8%; in [8] it was 78.4%; in assay [9] it was 95.6%; in [10], 107%.
With `Nc1nc(-c2ccc(F)cc2)cc(-c2cnn(-c3ccccc3)n2)n1`, the growth was 99.1% in assay [1]; 105% in assay [2]; 93.9% in assay [3]; 101% in assay [4]; 103% in assay [5]; 94.1% in assay [6]. The growth is 82.2% in [7], 95.3% in assay [8], 107% in assay [9] and 105% in assay [10].

Values taken from PubChem BioAssay (NCI).
